# Activity calls are given as the source filed them. Unless noted, how the calls were made is not given here.
# Tests used:
# [1] = resazurin metabolic signal in HepG2 cells – cell-based, resazurin fluorescence, 24 h, PK04 Diversity Set, profiling panel (AID 1172); conditions: HepG2 viability, higher = more signal; further: test concentration not given here
# [2] = budding yeast growth changes without added modifier – OD600, strain BY4716, 24 h, basal condition, primary screen (AID 1173); conditions: S. cerevisiae BY4716 growth, OD600, 24 h; higher = more signal, called active from +8 up or from −8 down
# [3] = viability profiling in MM1S myeloma cells – cell-based, resazurin fluorescence, basal, 24 h, PK04 Diversity Set, profiling panel (AID 1174); conditions: higher = more signal, called active from +8 up or from −8 down;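 further: MM1S multiple myeloma cell line; test concentration not given here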
# [4] = molecular target: Dihydroorotate dehydrogenase (quinone), mitochondrial (Plasmodium falciparum (isolate 3D7)) (UniProt Q08210); assay: inhibition of P. falciparum DHODH – biochemical, C-terminal His tag, absorbance 600 nm, primary screen (AID 1175); conditions: PfDHODH enzyme, DCIP absorbance 600 nm; higher = more signal, called active from +8 up or from −8 down;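 further: recombinant parasite enzyme with a five histidine tag at its C terminus; test concentration not given here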
# [5] = inhibition of PAO1 biofilm formation – strain PAO1, LB-PBS medium, absorbance 600 nm, primary screen (AID 1176); further: test concentration not given here; conditions: P. aeruginosa PAO1 growth/biofilm, A600, 12 h; higher = more signal
# [6] = growth modulation of vineyard yeast isolate – strain RM11-1a, OD600, basal, 24 h, primary screen (AID 1177);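 further: cultures grown under basal conditions with no added stressor; test concentration not given here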; conditions: S. cerevisiae RM11-1a growth, OD600, 24 h; higher = more signal, called active from +8 up or from −8 down
# [7] = growth of efflux-deficient E. coli DRC39 – strain DRC39, OD650, 24 h, E. coli filamentation inducers, primary screen (AID 1178);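 further: growth measured as culture turbidity by optical density at 650 nm; test concentration not given here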; conditions: E. coli DRC39 acrAB, higher = more signal, called active from +8 up or from −8 down
# [8] = growth of efflux-deficient E. coli DRC39 – strain DRC39, OD650, 48 h, E. coli filamentation inducers, primary screen (AID 1179);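 further: screen aims at cell division blockers that make cells filament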; conditions: E. coli DRC39 delta-acrAB growth, higher = more signal, called active from +8 up or from −8 down
# [9] = viability profiling in RPMI8226 myeloma cells – cell-based, resazurin fluorescence, basal, 24 h, PK04 Diversity Set, profiling panel (AID 1180); conditions: higher = more signal;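 further: RPMI8826 multiple myeloma cell line at 5000 cells per well; test concentration not given here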
# [10] = molecular target: E3 ubiquitin-protein ligase XIAP (Homo sapiens) (UniProt P98170); assay: small molecules binding XIAP protein – biophysical, small-molecule microarray, fluorescence 635 nm, primary screen (AID 1181); conditions: higher = more signal;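 further: score merges 667 nm emission and signal to noise over triplicate slides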
# E3 ubiquitin-protein ligase XIAP (Homo sapiens), sequence (P98170 whole entry, looked up): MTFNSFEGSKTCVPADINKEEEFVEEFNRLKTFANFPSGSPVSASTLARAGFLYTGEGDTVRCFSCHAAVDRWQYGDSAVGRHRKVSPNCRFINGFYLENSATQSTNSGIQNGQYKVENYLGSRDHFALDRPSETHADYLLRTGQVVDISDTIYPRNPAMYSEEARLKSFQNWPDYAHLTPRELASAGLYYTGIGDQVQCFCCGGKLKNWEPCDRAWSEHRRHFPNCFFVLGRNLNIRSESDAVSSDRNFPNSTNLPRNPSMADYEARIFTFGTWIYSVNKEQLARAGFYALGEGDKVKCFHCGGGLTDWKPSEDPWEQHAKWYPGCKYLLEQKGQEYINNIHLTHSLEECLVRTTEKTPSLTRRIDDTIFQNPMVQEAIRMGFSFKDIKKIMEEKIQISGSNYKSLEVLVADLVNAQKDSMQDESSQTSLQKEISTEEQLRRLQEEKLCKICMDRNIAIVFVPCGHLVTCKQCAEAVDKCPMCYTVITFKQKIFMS
# Dihydroorotate dehydrogenase (quinone), mitochondrial (Plasmodium falciparum (isolate 3D7)), sequence (Q08210 whole entry, looked up): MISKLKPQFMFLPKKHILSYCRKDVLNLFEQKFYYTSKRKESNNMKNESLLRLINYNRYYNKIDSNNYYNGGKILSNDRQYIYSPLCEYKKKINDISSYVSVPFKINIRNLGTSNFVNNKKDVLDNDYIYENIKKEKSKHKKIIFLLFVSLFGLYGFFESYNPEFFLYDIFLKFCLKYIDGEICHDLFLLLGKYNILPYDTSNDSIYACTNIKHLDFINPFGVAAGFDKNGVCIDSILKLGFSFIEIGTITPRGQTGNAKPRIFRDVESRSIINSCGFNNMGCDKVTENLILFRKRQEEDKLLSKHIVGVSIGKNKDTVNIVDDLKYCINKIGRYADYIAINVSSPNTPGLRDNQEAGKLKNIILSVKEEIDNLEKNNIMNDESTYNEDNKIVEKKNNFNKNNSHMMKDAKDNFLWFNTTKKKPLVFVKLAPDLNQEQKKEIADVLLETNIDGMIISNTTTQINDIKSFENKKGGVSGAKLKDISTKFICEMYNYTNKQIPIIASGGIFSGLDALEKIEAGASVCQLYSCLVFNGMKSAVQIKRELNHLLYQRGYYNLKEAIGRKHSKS
Structure (SMILES),z-score [1],z-score [2],z-score [3],composite z-score [4],z-score [5],z-score [6],z-score [7],z-score [8],z-score [9],composite z-score [10]
CCCNC(=O)OC[C@H]1O[C@H](CCON=C(C)C)C=C[C@@H]1Oc1ccc(OC)cc1,-0.131,-2.44 (inactive),-0.112 (inactive),-0.411 (inactive),0.736 (inactive),-0.0159 (inactive),0.675 (inactive),-1.4 (inactive),-0.331,-0.0859
CO[C@H](C1CCCCC1)[C@H](C)C=CCC(=O)OCCCc1ccccc1,0.159,0.878 (inactive),0.227 (inactive),0.503 (inactive),-0.315 (inactive),1.63 (inactive),-0.778 (inactive),-0.417 (inactive),-0.0411,-0.193
C#CCCCON=C1[C@H]2CCn3c(=O)n(-c4ccccc4)c(=O)n3[C@H]2[C@H](O)[C@@H]2O[C@H]12,-0.775,-1.34 (inactive),-2.23 (inactive),-1.16 (inactive),0.352 (inactive),-1.93 (inactive),-0.536 (inactive),-0.231 (inactive),-1.7,-0.147
COC(=O)[C@H](C)NC(=O)CCC1CC(OC(=O)NCc2cccc3ccccc23)CC2(CCCC(COC(=O)NCC(c3ccccc3)c3ccccc3)O2)O1 (stereo not given in full),1.64,-0.425 (inactive),0.945 (inactive),0.0975 (inactive),-1.24 (inactive),0.15 (inactive),0.0127 (inactive),0.393 (inactive),1.04,-0.108
CCCCc1nc2c(c3c1C[C@H](C)OC3)CN(CCOc1ccccc1)CC2,-0.492,-3.28 (inactive),0.422 (inactive),-0.845 (inactive),1.1 (inactive),-1.49 (inactive),1.18 (inactive),-0.908 (inactive),0.386,0.437
COC(=O)[C@H]1[C@@H](O)[C@@]2(O)c3ccccc3O[C@@]2(c2ccccc2)[C@@H]1c1ccccc1,-0.314,0.358 (inactive),-0.683 (inactive),0.154 (inactive),-0.175 (inactive),0.653 (inactive),-0.306 (inactive),-0.446 (inactive),-0.857,-0.173
C#CCCCON=C1C[C@@H](O)[C@@H](O)[C@@H]2[C@@H]3C(=O)N(CC)C(=O)[C@@H]3CC[C@@H]12,-0.245,0.961 (inactive),-0.529 (inactive),-0.367 (inactive),0.07 (inactive),0.375 (inactive),0.0322 (inactive),-0.569 (inactive),-0.244,-0.0473
CO[C@@H]1COC(=O)CC=C[C@@H](C)[C@H](OC)COC(=O)[C@@H](C)COC(=O)CC=C[C@H]1C,0.225,-0.621 (inactive),0.586 (inactive),0.577 (inactive),-0.225 (inactive),0.401 (inactive),0.666 (inactive),0.733 (inactive),0.151,-0.0264
O=c1n(Cc2cc3c(cc2Cl)OCO3)c(=O)n2n1CC[C@@H]1C(=NOC[C@@H](O)COCc3ccco3)[C@H]3O[C@H]3[C@@H](O)[C@@H]12,-0.0975,0.919 (inactive),-0.316 (inactive),0.634 (inactive),0.471 (inactive),0.716 (inactive),-0.133 (inactive),-0.527 (inactive),-0.614,-0.0252
O=C1C=C[C@@H](O)[C@@H]2[C@@H]3C(=O)N(c4ccc(F)cc4F)C(=O)[C@@H]3CC[C@@H]12,-0.862,-1.76 (inactive),-0.138 (inactive),-1.11 (inactive),0.565 (inactive),-2.01 (inactive),-0.664 (inactive),-0.52 (inactive),-0.956,-0.102
CO[C@@H]1COC(=O)[C@H](CCSC)NC(=O)CC=C[C@@H](C)COC(=O)CCC[C@H]1C,1.09,-0.509 (inactive),-0.11 (inactive),-0.555 (inactive),-0.892 (inactive),0.0665 (inactive),0.104 (inactive),0.156 (inactive),0.53,0.871
C[C@H](ON=C1[C@H]2CCn3c(=O)n(-c4ccccc4)c(=O)n3[C@H]2[C@H](O)[C@@H]2O[C@H]12)c1cn([C@H](CO)Cc2ccccc2)nn1,-0.189,-0.145 (inactive),-0.489 (inactive),-1.29 (inactive),0.0282 (inactive),-1.09 (inactive),0.571 (inactive),0.223 (inactive),-0.226,-0.106
CC(=O)O[C@H]1C2=CO[C@H](C)[C@H]3[C@H]4C5=C([C@H](O)[C@H]6O[C@H]6C5=O)[C@H](OC4C)[C@@]23C(=O)[C@@H]2O[C@@H]21 (stereo not given in full),-1.75,0.0895 (inactive),-4.88 (inactive),-0.219 (inactive),1.09 (inactive),-0.464 (inactive),-0.262 (inactive),-0.267 (inactive),-3.5,-0.266
COC(=O)CC=C[C@@H](C)[C@@H](C=NO[C@@H](C)c1cc(-c2c(C)cc(C)cc2C)no1)NS(=O)(=O)c1ccc(C)cc1,0.245,-0.358 (inactive),-0.019 (inactive),-2.27 (inactive),-0.998 (inactive),-0.2 (inactive),-1.1 (inactive),-1.55 (inactive),-0.33,-0.169
O=C1[C@H]2[C@H]3[C@H](O)[C@H](O)CC(=NOCc4ccccc4)[C@@H]3CC[C@H]2C(=O)N1c1ccc(F)cc1F,0.0979,-0.584 (inactive),0.253 (inactive),-1.42 (inactive),0.86 (inactive),-2.15 (inactive),-0.018 (inactive),-0.714 (inactive),-1.19,-0.0563
C[C@H]1COC(=O)[C@@H]2CCCN2C(=O)[C@@H](C)COC(=O)[C@H](Cc2ccccc2)NC1=O,0.409,0.0852 (inactive),-0.208 (inactive),-0.926 (inactive),-0.348 (inactive),-0.231 (inactive),0.0861 (inactive),0.503 (inactive),0.586,1.05
CC(C)CON=C1C[C@@H](O)[C@@H](O)[C@@H]2[C@@H]3C(=O)N(C4CCCCC4)C(=O)[C@@H]3CC[C@H]12,-0.451,-0.197 (inactive),-0.143 (inactive),0.603 (inactive),-0.118 (inactive),-0.207 (inactive),-0.651 (inactive),0.272 (inactive),-0.365,0.224
CO[C@H]1COC(=O)CC=C[C@@H](C)[C@H](OC)COC(=O)CCC[C@@H]1C,0.855,-0.966 (inactive),0.818 (inactive),-0.526 (inactive),-0.172 (inactive),-1.45 (inactive),0.153 (inactive),0.039 (inactive),0.518,0.523
C[C@H]1CC[C@H]2C(=O)O[C@H](COc3ccc(C(C)(C)C)cc3)CN2[C@@H]1c1ccc(Br)cc1,-0.158,-0.407 (inactive),0.422 (inactive),0.159 (inactive),-0.409 (inactive),-0.0809 (inactive),-1.42 (inactive),-1.37 (inactive),0.432,-0.19
COc1ccc(COC(=O)NN=C2C[C@@H](O)[C@@H](O)[C@@H]3[C@@H]4C(=O)N(c5ccc(F)cc5F)C(=O)[C@@H]4CC[C@H]23)cc1,-0.238,-0.291 (inactive),0.317 (inactive),0.0067 (inactive),0.307 (inactive),-0.461 (inactive),-0.0692 (inactive),0.138 (inactive),0.643,0.0674
CC(C)[C@@H](OCc1ccccc1)[C@H](C)C=NOC[C@@H](O)COCc1ccco1,-0.314,-11.9 (active),-0.911 (inactive),-0.585 (inactive),0.429 (inactive),-1.12 (inactive),0.7 (inactive),0.43 (inactive),-0.885,-0.0172
COCCNC(=O)OCC1CCCC2(CC(OC(=O)NCc3ccc4c(c3)OCO4)CC(CCC(=O)N[C@@H](C)C(=O)OC)O2)O1 (stereo not given in full),0.752,-0.433 (inactive),-0.0741 (inactive),0.209 (inactive),-0.282 (inactive),0.715 (inactive),0.311 (inactive),-0.49 (inactive),0.528,-0.173
COc1ccc(O[C@H]2C=C[C@@H](c3ccccc3)O[C@@H]2CON=C(C)CCC(=O)OC[C@H]2O[C@H](c3ccccc3)C=C[C@@H]2Oc2ccc(OC)cc2)cc1,0.319,0.917 (inactive),0.427 (inactive),-0.497 (inactive),-0.868 (inactive),1.26 (inactive),0.277 (inactive),0.434 (inactive),0.476,-0.195
Cc1cc2c(c(=O)o1)[C@@H](O)[C@H]1O[C@H]1C2=O,-0.721,-0.582 (inactive),0.166 (inactive),0.664 (inactive),-0.67 (inactive),0.322 (inactive),-0.729 (inactive),-1.26 (inactive),-0.535,0.13
COC(=O)[C@H](C)NC(=O)CCC1CC(OC(=O)NCCc2ccc(F)cc2)CC2(CCCC(COC(=O)NCc3cccc(C(F)(F)F)c3)O2)O1 (stereo not given in full),-0.0701,1.05 (inactive),0.045 (inactive),-0.302 (inactive),0.59 (inactive),0.744 (inactive),0.696 (inactive),0.602 (inactive),0.436,0.103
CC(=O)OC[C@H]1O[C@@H](ON=C(C)CCN2CCCc3nc(C)c(C)cc32)[C@H](OC(C)=O)[C@@H](OC(C)=O)[C@@H]1OC(C)=O,-0.288,0.131 (inactive),0.188 (inactive),-2.04 (inactive),-0.503 (inactive),-0.45 (inactive),-0.925 (inactive),-1.26 (inactive),0.529,-0.138
